Data published in PubChem BioAssay (NCI).
Compounds without any hit were thinned out: in the full panel of roughly 83,000, 20% have a hit.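 How to read the values: 0–100, growth inhibition (40 = 60% inhibited); 0, no net growth; -100 to 0, cell death (-40 = 40% of starting cells died; -100 = all dead).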 Values without a mark were called inactive. The source made the active and inactive calls. Rule for the calls: active = growth percent below 10; inactive = the rest.

Experiments:
Assay in all cases: NCI-60 one-dose screen, 48 h (100 = growth as untreated, 0 = no growth, -100 = all killed)
Settings in all cases: 10 µM unless noted
DU-145 prostate = tested on: DU-145 prostate
K-562 leukemia = tested on: K-562 leukemia
MDA-MB-231 breast = tested on: MDA-MB-231 breast
RXF 393 renal = tested on: RXF 393 renal
SF-268 CNS = tested on: SF-268 CNS
SF-295 CNS = tested on: SF-295 CNS
SF-539 CNS = tested on: SF-539 CNS
UACC-257 melanoma = tested on: UACC-257 melanoma
M14 melanoma = tested on: M14 melanoma
MALME-3M melanoma = tested on: MALME-3M melanoma

Compound | growth (DU-145 prostate) | growth (K-562 leukemia) | growth (MDA-MB-231 breast) | growth (RXF 393 renal) | growth (SF-268 CNS) | growth (SF-295 CNS) | growth (SF-539 CNS) | growth (UACC-257 melanoma) | growth (M14 melanoma) | growth (MALME-3M melanoma)
CC(=O)Nc1cc2c3c(cccc3c1)-c1ccccc1-2 | 97.7% | 71.9% | 67.5% | 92.4% | 39% | 92.9% | 39.7% | 88.8% | 99.6% | –
CC[C@@H](C)/C=C(C)/C=C/C(=O)c1c(O)c(-c2ccc(O)cc2)cn(OC2CC(=O)CCC(C)OC(=O)CC2O)c1=O (stereo not given in full) | 4.8% (active) | 13.8% | 42.6% | 33.6% | -7.36% (active) | -22% (active) | -4.57% (active) | -2.46% (active) | -13.7% (active) | –
CC(=O)N1N=C(c2ccc(C(F)(F)F)cc2)CC1c1ccc2c(c1)OCO2 (stereo not given) | 113% | 73.8% | 82.3% | 107% | 104% | 67.1% | 101% | 102% | 69.7% | –
COC(=O)[C@H]1[C@H]2C[C@@H]3c4[nH]c5cc(OC)ccc5c4CCN3C[C@H]2C[C@@H](OC(=O)/C=C/c2cc(OC)c(OC)c(OC)c2)[C@@H]1OC | 40.8% | -2.87% (active) | 65.1% | 61% | 68.6% | 14.6% | 71.8% | 85% | 71.5% | –
CCOC(=O)C1C(=O)NC(C(=O)OCC)(C(=O)OCC)C1CC (stereo not given) | 117% | 114% | 98.7% | 116% | 108% | 113% | 122% | 106% | – | –
CCN(CC)c1ccc(C(=C2C=CC(=[N+](CC)Cc3cccc(S(=O)(=O)O)c3)C=C2)c2ccc(N(CC)Cc3cccc(S(=O)(=O)O)c3)cc2)cc1 | 37.2% | 7.9% (active) | 62.3% | – | 34.5% | 15.5% | 62.1% | – | 19.5% | 59.4%
O=C1Nc2ccc(C(=O)O)c(O)c2C1=O | 111% | 107% | 113% | 116% | 104% | 108% | 94.4% | 117% | 107% | –
O=C(/C=C/c1c(-c2ccccc2)[nH]c2ccccc12)S(=O)(=O)c1ccccc1 | 76% | 9.37% (active) | 63.3% | – | 89.5% | 63.5% | 89.5% | – | 51.7% | 88.2%
Nc1ccc2c(c1)Cc1cc(Cl)c(Cl)cc1-2 | 59.9% | 67.4% | 52.5% | 50.7% | 74% | 50.1% | 74.2% | 77% | -9.59% (active) | –
CCOC(=O)Nc1ccc2c3c(cccc13)-c1ccccc1-2 | 66.1% | 15.6% | 35% | 57.9% | 52.3% | 27.2% | 21.9% | 59.4% | – | –
O=C1OC(Oc2ccccc2)(c2ccccc2)c2ccccc21 (stereo not given) | 108% | 55.3% | 98.3% | 120% | 95.3% | 150% | 100% | 112% | – | –
COCCCNS(=O)(=O)c1ncnc2nc[nH]c12 | 98.5% | 109% | 124% | – | 106% | 129% | 99.1% | – | 92.6% | 107%
CCSCC1CC(O)(c2ccccc2)C(c2ccccc2)C(c2ccc(Cl)cc2)O1 (stereo not given) | 18.2% | – | -26% (active) | -30.9% (active) | 17.3% | -54.1% (active) | -16.4% (active) | -11.5% (active) | 14.3% | -34.7% (active)
CC(=O)Nc1c(Cl)cc2c(c1Cl)Cc1ccccc1-2 | 108% | 104% | 80.3% | 104% | 111% | 132% | 105% | 106% | 107% | –
Nc1ccccc1-c1ccn[nH]1 | 101% | 78.5% | 101% | 111% | 88.8% | 101% | 97.9% | 103% | 94.2% | –
Cc1nn(-c2ccccc2)cc1/C=C1\SC(N2CCCCC2)=NC1=O | 91.4% | 32.1% | 76.4% | 86% | 91.3% | 128% | 60.9% | 99.3% | 92.6% | –
CCOC(CNCc1cc(C)c2[nH]c3ccccc3c2c1C)OCC | 109% | 34.3% | 63% | 73.2% | 86.2% | 60.2% | 83.7% | 76% | 64.9% | –
Cc1[nH]cnc1/C=C1\SC(N2CCCCC2)=NC1=O | 125% | 96.8% | 96.8% | 96.3% | 114% | 130% | 100% | 105% | 103% | –
CCOC(=O)CNC(=O)C1(NC(=O)CNC(=O)OCc2ccccc2)CCCC1 | 121% | 103% | 99.1% | 135% | 107% | 126% | 92.2% | 110% | 110% | –
